Test results reported in PubChem BioAssay (NCATS).
The source made the active and inactive calls. Calls follow the shape of the dose curve; as a rule, active = well fitted curve in the direction sought with a large enough effect; inconclusive = small, poorly fitted or top-dose-only effect, or another doubt; inactive = no such curve, though single readings can be large; an effect the other way counts as inactive or inconclusive.

target: Alpha-galactosidase A (Homo sapiens) (UniProt P06280); assay: Counterscreen for Glucocerebrosidase Inhibitors: qHTS Assay for Human alpha-Galactosidase at pH 4.5 (AID 992); details: purified enzyme, fluorogenic substrate; series mostly up to 76.9 µM
Sequence (P06280 whole entry, looked up): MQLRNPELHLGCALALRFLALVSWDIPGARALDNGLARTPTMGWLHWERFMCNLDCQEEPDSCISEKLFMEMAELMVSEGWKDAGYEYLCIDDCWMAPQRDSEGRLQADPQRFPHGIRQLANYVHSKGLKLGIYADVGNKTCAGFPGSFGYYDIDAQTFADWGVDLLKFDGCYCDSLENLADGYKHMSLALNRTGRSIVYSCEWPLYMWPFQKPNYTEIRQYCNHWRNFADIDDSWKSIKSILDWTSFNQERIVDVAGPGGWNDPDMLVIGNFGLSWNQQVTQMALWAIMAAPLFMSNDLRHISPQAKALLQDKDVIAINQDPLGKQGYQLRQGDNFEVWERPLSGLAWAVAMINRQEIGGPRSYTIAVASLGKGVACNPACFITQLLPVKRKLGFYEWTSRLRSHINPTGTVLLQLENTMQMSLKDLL
Outline: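 Enzyme at 2 nM final was combined with compound (0.7 nM to 77 uM) and 80 uM 4-methylumbelliferyl alpha-D-galactopyranoside in 50 mM citric acid, 0.005% Tween-20, pH 4.5. After 20 min at room temperature, fluorescence was read (Ex 365/Em 440 nm); AC50 came from Hill fits.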

Row | SMILES | outcome
1 | Cc1ccc(Cl)c(Nc2ccccc2C(=O)O)c1Cl | inactive
2 | C[C@]12CCC(=O)C=C1CC[C@@H]1[C@@H]2C(=O)C[C@@]2(C)[C@H]1CC[C@]2(O)C(=O)CO | inactive
3 | CN(C)CC/C=C1\c2ccccc2COc2ccccc21 | inactive
4 | CCCN(CCC)CCc1cccc2c1CC(=O)N2 | inactive
5 | Cc1scc2c1N(C(=O)CN1CCN(C)CC1)c1ccccc1NC2=O | inactive
6 | CCCCNc1c(C(=O)OCC)c(C)nc2c1cnn2CC | inactive
7 | OCCN1CCN(CCCN2c3ccccc3C=Cc3ccccc32)CC1 | inactive
8 | CC[N+](C)(C)c1cccc(O)c1 | inactive
9 | CC(C)[N+](C)(CCOC(=O)C1c2ccccc2Oc2ccccc21)C(C)C | inactive
10 | C[N+](C)(C)CCOC(N)=O | inactive
11 | Cc1nc2c([nH]1)c(=O)n(C)c(=O)n2Cc1ccco1 | inactive
12 | C[C@H](CS)C(=O)N1CCC[C@H]1C(=O)O | inactive
13 | CCCOc1ccccc1-c1nc2n[nH]nc2c(=O)[nH]1 | inactive
14 | CCN(CC)CCNC(=O)c1ccc(NC(C)=O)cc1 | inactive
15 | CN1CCN(CC(=O)N2c3ccccc3C(=O)Nc3cccnc32)CC1 | inactive

target: alpha-glucosidase (Oryza sativa, rice) (UniProt Q653V4); assay: Counterscreen for Glucocerebrosidase Inhibitors: qHTS Assay for Rice alpha-Glucosidase at pH 5.0 (AID 997); details: rice alpha-glucosidase enzyme activity; series mostly up to 76.9 µM
Outline: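 Rice alpha-glucosidase (4 nM final) with 400 uM 4-methylumbelliferyl-alpha-D-glucopyranoside in citrate buffer pH 5.0, 20 min at room temperature, stopped at pH 10; fluorescence 365/440 nm, compounds 0.7 nM–77 uM, AC50 from Hill fits.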

Row | SMILES | outcome
16 | O=C1CC2(CCCC2)CC(=O)N1CCCCN1CCN(c2ncccn2)CC1 | inactive
17 | Cc1ccc(Cl)c(Nc2ccccc2C(=O)O)c1Cl | inactive
18 | CCO/C([O-])=N/c1c[n+](N2CCOCC2)no1 | inactive
19 | CC1=NS(=O)(=O)c2cc(Cl)ccc2N1 | inactive
20 | C[C@]12CCC(=O)C=C1CC[C@@H]1[C@@H]2C(=O)C[C@@]2(C)[C@H]1CC[C@]2(O)C(=O)CO | inactive
21 | CN(C)CC/C=C1\c2ccccc2COc2ccccc21 | inactive
22 | C[C@]12CCC(=O)C=C1CC[C@@H]1[C@@H]2CC[C@@]2(C)[C@H]1CC[C@]2(O)C(=O)CO | inactive
23 | Cc1scc2c1N(C(=O)CN1CCN(C)CC1)c1ccccc1NC2=O | inactive
24 | CCc1cccc(N(C)C(N)=Nc2cccc3ccccc23)c1 | inactive
25 | C[N+](C)(C)CCCCCCCCCC[N+](C)(C)C | inactive
26 | CCCCNc1c(C(=O)OCC)c(C)nc2c1cnn2CC | inactive
27 | CCNC(=O)N1CCN(CCCC(c2ccc(F)cc2)c2ccc(F)cc2)CC1 | inactive
28 | CC[N+](C)(C)c1cccc(O)c1 | inactive
29 | CC(C)[N+](C)(CCOC(=O)C1c2ccccc2Oc2ccccc21)C(C)C | inactive
30 | C[N+](C)(C)CCOC(N)=O | inactive
31 | Cc1nc2c([nH]1)c(=O)n(C)c(=O)n2Cc1ccco1 | inactive
32 | CCCC(C(=O)OCCN(CC)CC)(c1ccccc1)c1ccccc1 | inactive
33 | CCn1cc(C(=O)O)c(=O)c2cc3c(cc21)OCO3 | inactive
34 | CN(C)CCCN1c2ccccc2Sc2ccc(C(F)(F)F)cc21 | inactive
35 | CN(C)CCCN1c2ccccc2Sc2ccccc21 | inactive
36 | CSc1ccc(C(=O)c2[nH]c(=O)[nH]c2C)cc1 | inactive
37 | Cc1nc2sccn2c(=O)c1CCN1CCC(=C(c2ccc(F)cc2)c2ccc(F)cc2)CC1 | inactive
38 | CNCCCN1c2ccccc2CCc2ccccc21 | inactive
39 | O=C(O)CN(CCN(CC(=O)O)CC(=O)O)CCN(CC(=O)O)CC(=O)O | inactive
40 | CCCOc1ccccc1-c1nc2n[nH]nc2c(=O)[nH]1 | inactive
41 | CCN(CC)CCNC(=O)c1ccc(NC(C)=O)cc1 | inactive
42 | CN1CCN(CC(=O)N2c3ccccc3C(=O)Nc3cccnc32)CC1 | inactive
